# Data reported in ChEMBL document CHEMBL1961873, “Compounds: GSK PKIS; Assays: Nanosyn kinase panel” (2012).
# Legend:
# [1] = biological target: Sphingosine kinase 1 (Homo sapiens) (UniProt Q9NYA1); settings: at 1 µM;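 also: mean SPHK1 inhibition value reported from the GSK PKIS kinase panel screen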
# [2] = biological target: T1, Sphingosine kinase 2 (Homo sapiens) (UniProt Q9NRA0); settings: at 0.1 µM
# T1 sequence (whole entry): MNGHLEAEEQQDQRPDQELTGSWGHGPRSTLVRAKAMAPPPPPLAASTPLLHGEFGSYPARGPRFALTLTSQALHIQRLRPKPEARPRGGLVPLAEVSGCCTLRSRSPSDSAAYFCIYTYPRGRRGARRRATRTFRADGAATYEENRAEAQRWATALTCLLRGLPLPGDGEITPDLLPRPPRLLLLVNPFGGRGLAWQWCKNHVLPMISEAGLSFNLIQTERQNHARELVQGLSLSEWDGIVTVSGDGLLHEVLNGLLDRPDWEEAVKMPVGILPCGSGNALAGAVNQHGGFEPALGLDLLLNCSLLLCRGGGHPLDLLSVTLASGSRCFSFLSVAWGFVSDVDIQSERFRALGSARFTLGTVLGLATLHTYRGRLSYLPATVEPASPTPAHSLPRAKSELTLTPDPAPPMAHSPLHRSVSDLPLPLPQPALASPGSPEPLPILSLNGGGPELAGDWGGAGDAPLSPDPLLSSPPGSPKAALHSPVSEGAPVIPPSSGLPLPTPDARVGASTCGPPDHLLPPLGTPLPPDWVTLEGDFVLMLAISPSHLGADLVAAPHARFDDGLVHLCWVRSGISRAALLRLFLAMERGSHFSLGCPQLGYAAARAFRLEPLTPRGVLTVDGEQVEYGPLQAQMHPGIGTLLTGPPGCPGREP
# [3] = biological target: T1, Sphingosine kinase 2 (Homo sapiens); settings: at 1 µM
# [4] = biological target: Casein kinase II subunit alpha (Homo sapiens) (UniProt P68400); settings: at 0.1 µM
# Chain of Casein kinase II subunit alpha (Homo sapiens) (P68400 whole entry, looked up): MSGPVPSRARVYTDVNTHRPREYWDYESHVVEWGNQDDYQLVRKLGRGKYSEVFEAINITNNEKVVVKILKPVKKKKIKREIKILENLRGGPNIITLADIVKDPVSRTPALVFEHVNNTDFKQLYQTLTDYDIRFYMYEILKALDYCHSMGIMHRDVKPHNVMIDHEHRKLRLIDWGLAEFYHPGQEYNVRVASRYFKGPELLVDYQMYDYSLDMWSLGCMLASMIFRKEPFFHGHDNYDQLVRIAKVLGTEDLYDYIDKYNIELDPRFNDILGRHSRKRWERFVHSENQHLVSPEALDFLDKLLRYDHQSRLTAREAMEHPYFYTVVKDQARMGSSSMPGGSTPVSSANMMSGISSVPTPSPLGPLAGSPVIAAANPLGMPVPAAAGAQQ
# [5] = biological target: Casein kinase II subunit alpha (Homo sapiens) (UniProt P68400); settings: at 1 µM
# [6] = biological target: T2, Inhibitor of nuclear factor kappa-B kinase subunit alpha (Homo sapiens) (UniProt O15111); settings: at 0.1 µM
# T2 sequence (whole entry): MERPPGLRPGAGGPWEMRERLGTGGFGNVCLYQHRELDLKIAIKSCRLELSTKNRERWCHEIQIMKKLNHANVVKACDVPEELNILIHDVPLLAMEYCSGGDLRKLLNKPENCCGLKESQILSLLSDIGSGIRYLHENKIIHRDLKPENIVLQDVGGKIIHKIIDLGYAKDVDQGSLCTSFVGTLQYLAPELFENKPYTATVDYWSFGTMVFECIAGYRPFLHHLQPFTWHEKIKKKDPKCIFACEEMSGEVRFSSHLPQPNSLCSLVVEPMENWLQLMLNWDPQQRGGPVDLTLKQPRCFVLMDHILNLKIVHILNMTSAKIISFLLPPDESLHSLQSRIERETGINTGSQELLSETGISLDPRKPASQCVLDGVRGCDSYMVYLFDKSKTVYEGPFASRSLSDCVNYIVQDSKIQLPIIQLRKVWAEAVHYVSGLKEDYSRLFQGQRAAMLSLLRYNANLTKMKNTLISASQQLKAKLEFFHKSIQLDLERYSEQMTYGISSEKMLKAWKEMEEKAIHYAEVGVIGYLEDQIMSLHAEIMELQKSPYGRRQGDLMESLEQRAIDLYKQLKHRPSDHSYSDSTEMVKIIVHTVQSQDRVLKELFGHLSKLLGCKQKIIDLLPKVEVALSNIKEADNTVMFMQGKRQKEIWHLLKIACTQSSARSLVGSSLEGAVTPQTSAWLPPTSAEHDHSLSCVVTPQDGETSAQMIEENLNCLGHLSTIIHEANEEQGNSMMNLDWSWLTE
# [7] = biological target: T2, Inhibitor of nuclear factor kappa-B kinase subunit alpha (Homo sapiens); settings: at 1 µM
# [8] = biological target: T3, Inhibitor of nuclear factor kappa-B kinase subunit beta (Homo sapiens) (UniProt O14920); settings: at 0.1 µM
# T3 sequence (whole entry): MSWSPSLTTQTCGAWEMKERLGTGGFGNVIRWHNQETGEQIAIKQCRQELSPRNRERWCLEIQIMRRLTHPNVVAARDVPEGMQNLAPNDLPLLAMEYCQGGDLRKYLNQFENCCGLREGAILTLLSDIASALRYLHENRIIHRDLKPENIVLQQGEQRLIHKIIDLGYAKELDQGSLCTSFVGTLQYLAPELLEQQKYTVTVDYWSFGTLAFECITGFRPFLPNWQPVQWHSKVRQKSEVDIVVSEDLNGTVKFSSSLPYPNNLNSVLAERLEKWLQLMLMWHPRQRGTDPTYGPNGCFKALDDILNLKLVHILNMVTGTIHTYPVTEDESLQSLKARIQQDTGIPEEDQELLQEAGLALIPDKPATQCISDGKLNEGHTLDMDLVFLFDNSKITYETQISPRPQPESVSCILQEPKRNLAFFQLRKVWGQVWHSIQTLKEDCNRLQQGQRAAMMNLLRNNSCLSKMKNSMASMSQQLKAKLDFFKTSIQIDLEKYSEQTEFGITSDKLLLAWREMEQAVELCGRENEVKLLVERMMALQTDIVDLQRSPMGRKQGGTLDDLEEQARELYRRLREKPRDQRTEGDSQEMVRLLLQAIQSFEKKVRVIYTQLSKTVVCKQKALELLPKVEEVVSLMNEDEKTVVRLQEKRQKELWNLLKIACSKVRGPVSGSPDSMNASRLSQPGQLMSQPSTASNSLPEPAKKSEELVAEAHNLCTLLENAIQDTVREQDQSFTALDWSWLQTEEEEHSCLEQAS
# [9] = biological target: T3, Inhibitor of nuclear factor kappa-B kinase subunit beta (Homo sapiens); settings: at 1 µM
# [10] = biological target: T4, Inhibitor of nuclear factor kappa-B kinase subunit epsilon (Homo sapiens) (UniProt Q14164); settings: at 0.1 µM
# T4 sequence (whole entry): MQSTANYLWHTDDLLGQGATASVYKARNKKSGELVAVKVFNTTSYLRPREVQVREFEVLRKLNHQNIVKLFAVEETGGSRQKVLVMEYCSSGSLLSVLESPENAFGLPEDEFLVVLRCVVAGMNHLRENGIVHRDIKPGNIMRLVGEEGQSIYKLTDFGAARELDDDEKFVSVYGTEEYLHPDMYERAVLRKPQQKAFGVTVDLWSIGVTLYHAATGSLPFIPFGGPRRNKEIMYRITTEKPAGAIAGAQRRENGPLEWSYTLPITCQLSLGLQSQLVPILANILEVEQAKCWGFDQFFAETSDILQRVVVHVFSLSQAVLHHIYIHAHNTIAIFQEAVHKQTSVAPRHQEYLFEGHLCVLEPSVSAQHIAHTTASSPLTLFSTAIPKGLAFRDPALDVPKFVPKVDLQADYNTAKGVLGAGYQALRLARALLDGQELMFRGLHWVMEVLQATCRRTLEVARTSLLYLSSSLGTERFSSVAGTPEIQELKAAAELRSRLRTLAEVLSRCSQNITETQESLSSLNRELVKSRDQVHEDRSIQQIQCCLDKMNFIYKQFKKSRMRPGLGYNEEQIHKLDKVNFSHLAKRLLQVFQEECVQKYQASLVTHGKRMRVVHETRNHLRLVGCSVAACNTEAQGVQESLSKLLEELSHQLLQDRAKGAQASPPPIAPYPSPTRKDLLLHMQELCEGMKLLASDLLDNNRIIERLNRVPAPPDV
# [11] = biological target: T4, Inhibitor of nuclear factor kappa-B kinase subunit epsilon (Homo sapiens); settings: at 1 µM
# [12] = biological target: T5, Serine/threonine-protein kinase Nek1 (Homo sapiens) (UniProt Q96PY6); settings: at 0.1 µM
# T5 sequence (whole entry): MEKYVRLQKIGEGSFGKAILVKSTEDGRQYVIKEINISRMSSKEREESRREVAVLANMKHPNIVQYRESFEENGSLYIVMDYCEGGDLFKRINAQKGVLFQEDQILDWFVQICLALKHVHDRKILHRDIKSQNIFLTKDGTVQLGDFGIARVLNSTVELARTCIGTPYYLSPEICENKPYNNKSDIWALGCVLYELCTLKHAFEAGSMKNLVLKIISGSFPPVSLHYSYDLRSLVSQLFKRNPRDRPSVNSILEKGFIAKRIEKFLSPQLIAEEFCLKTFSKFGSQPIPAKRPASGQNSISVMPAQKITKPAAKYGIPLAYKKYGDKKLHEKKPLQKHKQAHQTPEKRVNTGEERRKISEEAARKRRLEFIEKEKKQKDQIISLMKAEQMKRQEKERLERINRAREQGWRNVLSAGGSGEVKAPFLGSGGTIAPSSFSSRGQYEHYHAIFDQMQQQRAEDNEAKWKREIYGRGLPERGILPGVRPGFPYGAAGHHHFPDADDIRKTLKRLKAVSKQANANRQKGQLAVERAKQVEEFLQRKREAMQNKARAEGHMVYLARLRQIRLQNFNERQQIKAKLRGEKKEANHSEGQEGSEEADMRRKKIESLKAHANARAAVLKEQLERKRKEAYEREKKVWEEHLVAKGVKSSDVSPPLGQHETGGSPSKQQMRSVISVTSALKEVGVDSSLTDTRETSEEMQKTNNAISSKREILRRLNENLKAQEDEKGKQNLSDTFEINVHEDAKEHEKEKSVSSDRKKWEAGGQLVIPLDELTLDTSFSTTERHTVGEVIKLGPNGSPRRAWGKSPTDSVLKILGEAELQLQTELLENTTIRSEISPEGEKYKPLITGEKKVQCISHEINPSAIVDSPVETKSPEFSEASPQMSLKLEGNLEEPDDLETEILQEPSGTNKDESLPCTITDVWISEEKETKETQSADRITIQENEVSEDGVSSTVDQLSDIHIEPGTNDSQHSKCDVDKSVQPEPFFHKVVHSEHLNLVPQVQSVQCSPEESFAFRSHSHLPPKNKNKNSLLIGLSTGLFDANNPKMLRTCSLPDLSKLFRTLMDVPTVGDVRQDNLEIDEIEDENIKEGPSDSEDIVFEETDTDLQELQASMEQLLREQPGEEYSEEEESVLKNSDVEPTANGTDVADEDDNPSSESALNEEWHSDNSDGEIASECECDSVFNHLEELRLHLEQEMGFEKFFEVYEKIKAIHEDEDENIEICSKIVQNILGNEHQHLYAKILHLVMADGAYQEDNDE
# [13] = biological target: T5, Serine/threonine-protein kinase Nek1 (Homo sapiens); settings: at 1 µM
# [14] = biological target: T6, Serine/threonine-protein kinase Nek2 (Homo sapiens) (UniProt P51955); settings: at 0.1 µM
# T6 sequence (whole entry): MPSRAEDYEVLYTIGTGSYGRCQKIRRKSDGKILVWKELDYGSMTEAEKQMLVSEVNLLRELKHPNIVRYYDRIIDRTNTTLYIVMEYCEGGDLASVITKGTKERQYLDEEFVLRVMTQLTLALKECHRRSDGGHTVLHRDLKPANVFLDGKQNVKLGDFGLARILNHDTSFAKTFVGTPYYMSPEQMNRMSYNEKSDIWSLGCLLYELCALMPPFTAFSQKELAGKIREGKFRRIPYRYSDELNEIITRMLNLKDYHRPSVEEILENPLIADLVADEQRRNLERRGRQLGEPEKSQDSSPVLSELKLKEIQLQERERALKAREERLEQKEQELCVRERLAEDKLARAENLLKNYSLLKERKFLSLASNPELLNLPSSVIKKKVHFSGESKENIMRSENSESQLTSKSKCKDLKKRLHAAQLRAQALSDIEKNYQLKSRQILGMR
# [15] = biological target: T6, Serine/threonine-protein kinase Nek2 (Homo sapiens); settings: at 1 µM
# [16] = biological target: Serine/threonine-protein kinase Nek6 (Homo sapiens) (UniProt Q9HC98); settings: at 0.1 µM
# Chain of Serine/threonine-protein kinase Nek6 (Homo sapiens) (Q9HC98 whole entry): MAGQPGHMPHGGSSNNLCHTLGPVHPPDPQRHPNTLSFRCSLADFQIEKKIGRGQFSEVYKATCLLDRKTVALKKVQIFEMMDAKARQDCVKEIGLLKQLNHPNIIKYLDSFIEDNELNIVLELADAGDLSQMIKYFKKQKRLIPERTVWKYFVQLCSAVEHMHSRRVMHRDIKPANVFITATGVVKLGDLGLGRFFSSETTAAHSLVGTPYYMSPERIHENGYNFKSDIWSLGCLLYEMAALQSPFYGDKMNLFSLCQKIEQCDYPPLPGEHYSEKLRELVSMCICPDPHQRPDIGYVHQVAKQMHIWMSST
# [17] = biological target: Serine/threonine-protein kinase Nek6 (Homo sapiens) (UniProt Q9HC98); settings: at 1 µM
# [18] = biological target: Serine/threonine-protein kinase Nek7 (Homo sapiens) (UniProt Q8TDX7); settings: at 0.1 µM
# Chain of Serine/threonine-protein kinase Nek7 (Homo sapiens) (Q8TDX7 whole entry, looked up): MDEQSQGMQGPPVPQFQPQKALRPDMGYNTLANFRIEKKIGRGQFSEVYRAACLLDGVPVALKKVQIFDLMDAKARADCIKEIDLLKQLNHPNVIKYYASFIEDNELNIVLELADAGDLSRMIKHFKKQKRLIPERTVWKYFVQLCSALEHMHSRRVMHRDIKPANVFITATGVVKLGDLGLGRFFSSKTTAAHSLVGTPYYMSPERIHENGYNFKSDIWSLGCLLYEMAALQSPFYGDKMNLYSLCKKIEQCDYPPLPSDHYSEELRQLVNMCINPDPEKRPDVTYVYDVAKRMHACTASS
# [19] = biological target: Serine/threonine-protein kinase Nek7 (Homo sapiens) (UniProt Q8TDX7); settings: at 1 µM
# [20] = biological target: T7, Serine/threonine-protein kinase Nek9 (Homo sapiens) (UniProt Q8TD19); settings: at 0.1 µM;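 also: reported value is the mean percent inhibition of NEK9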
# T7 sequence (whole entry): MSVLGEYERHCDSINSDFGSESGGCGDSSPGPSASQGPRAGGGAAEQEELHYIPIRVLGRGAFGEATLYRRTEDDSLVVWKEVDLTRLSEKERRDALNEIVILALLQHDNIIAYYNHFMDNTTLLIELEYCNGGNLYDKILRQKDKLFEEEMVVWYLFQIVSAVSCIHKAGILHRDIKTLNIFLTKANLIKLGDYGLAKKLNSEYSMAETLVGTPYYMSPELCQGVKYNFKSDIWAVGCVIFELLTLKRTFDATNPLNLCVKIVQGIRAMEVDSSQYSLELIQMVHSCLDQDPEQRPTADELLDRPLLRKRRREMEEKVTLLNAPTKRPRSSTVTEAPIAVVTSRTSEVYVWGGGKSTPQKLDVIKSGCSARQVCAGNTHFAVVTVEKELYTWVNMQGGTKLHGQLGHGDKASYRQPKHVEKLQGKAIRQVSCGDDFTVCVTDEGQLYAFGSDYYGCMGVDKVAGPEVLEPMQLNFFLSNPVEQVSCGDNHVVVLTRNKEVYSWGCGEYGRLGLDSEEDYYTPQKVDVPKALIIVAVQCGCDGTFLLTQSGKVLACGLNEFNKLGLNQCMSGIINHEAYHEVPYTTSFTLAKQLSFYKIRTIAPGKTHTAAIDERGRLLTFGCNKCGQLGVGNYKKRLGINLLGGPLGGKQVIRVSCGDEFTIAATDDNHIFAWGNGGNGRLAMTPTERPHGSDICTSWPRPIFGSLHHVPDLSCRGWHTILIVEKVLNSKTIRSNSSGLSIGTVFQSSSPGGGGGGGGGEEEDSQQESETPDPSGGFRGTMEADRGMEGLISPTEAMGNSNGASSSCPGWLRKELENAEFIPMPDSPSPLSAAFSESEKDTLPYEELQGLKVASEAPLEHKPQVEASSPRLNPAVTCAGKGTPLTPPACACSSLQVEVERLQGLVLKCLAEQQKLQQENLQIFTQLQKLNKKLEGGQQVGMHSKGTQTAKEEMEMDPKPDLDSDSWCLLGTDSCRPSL
# Chain of Sphingosine kinase 1 (Homo sapiens) (Q9NYA1 whole entry): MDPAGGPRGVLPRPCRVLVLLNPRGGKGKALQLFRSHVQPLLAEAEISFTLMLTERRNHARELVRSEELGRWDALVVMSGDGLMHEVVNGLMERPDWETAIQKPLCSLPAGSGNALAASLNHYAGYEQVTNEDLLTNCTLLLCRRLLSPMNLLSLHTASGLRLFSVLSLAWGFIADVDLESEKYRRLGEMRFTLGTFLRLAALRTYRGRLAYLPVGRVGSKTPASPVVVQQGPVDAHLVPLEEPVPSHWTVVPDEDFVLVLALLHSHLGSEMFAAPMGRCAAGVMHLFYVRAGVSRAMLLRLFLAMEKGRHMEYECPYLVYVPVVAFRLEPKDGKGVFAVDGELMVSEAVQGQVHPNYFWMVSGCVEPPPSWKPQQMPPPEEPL
structure (smiles),measurement,setting,value
COc1cc2ncnc(Nc3ccc4c(cnn4Cc4ccccc4)c3)c2cc1OC,inhibition,[1],2.19%
same,inhibition,[2],0.07%
same,inhibition,[3],0.14%
same,inhibition,[4],-5.08%
same,inhibition,[5],4.31%
same,inhibition,[6],2.23%
same,inhibition,[7],8.23%
same,inhibition,[8],3.63%
same,inhibition,[9],3.81%
same,inhibition,[10],2.69%
same,inhibition,[11],4.31%
same,inhibition,[12],1.6%
same,inhibition,[13],0.76%
same,inhibition,[14],2.52%
same,inhibition,[15],-2.69%
same,inhibition,[16],9.32%
same,inhibition,[17],3.49%
same,inhibition,[18],0.26%
same,inhibition,[19],6.18%
same,inhibition,[20],6.67%
